Measurements: the supplement of paper PMC12282887
± gives the standard deviation of the averaged measurements.

Experiments:
Assay in all cases: promoter activity interaction Z-score (Lux/OD deviation from empty-vector control); higher = stronger promoter induction by the compound
[1] = tested on: E. coli BW25113 acrABp lux reporter
Outline: (§1)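 E. coli BW25113 (wild type or marA, soxS or rob deletion) carrying low-copy luxCDABE promoter reporters grew in 40 µl LB Lennox in 384-well plates at 37°C. Each compound was tested at four 1:2 dilutions in biological duplicates. OD600 and luminescence were read every 30 min for 12 h. Areas were taken over 0–8 h (wild type) or 1–9 h (mutants), and wells below 10% of median growth area were removed. The score is the Z-transformed residual of growth-normalised luminescence fitted against the empty-vector control.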

[2] = tested on: E. coli BW25113 marRABp lux reporter
Outline: as §1

[3] = tested on: E. coli BW25113 micFp lux reporter
Outline: as §1

[4] = tested on: E. coli BW25113 ompFp lux reporter
Outline: as §1

[5] = tested on: E. coli BW25113 robp lux reporter
Outline: as §1

[6] = tested on: E. coli BW25113 soxSp lux reporter
Outline: as §1

[7] = tested on: E. coli BW25113 tolCp lux reporter
Outline: as §1

[8] = 12.9 µg/ml, genetic background: wild type
[9] = 12.9 µg/ml, genetic background: ΔmarA
[10] = 12.9 µg/ml, genetic background: Δrob
[11] = 12.9 µg/ml, genetic background: ΔsoxS
[12] = 25.8 µg/ml, genetic background: wild type
[13] = 25.8 µg/ml, genetic background: ΔmarA
[14] = 25.8 µg/ml, genetic background: Δrob
[15] = 25.8 µg/ml, genetic background: ΔsoxS
[16] = 51.6 µg/ml, genetic background: wild type
[17] = 51.6 µg/ml, genetic background: ΔmarA
[18] = 51.6 µg/ml, genetic background: Δrob
[19] = 51.6 µg/ml, genetic background: ΔsoxS
[20] = 103.1 µg/ml, genetic background: wild type
[21] = 103.1 µg/ml, genetic background: ΔmarA
[22] = 103.1 µg/ml, genetic background: Δrob
[23] = 103.1 µg/ml, genetic background: ΔsoxS

SMILES: CC(C)Cc1ccc(C(C)C(=O)O)cc1 (configuration not stated) [Ibuprofen]
- promoter activity interaction Z-score [1, 8]: 0.434 ± 0.3
- promoter activity interaction Z-score [1, 9]: -0.569 ± 0.69
- promoter activity interaction Z-score [1, 10]: 0.0303 ± 0.11
- promoter activity interaction Z-score [1, 11]: 0.455 ± 0.63
- promoter activity interaction Z-score [1, 12]: 0.485 ± 0.088
- promoter activity interaction Z-score [1, 13]: 0.667 ± 0.1
- promoter activity interaction Z-score [1, 14]: -0.156 ± 0.0041
- promoter activity interaction Z-score [1, 15]: -0.0442 ± 0.022
- promoter activity interaction Z-score [1, 16]: 0.366 ± 0.24
- promoter activity interaction Z-score [1, 17]: -0.62 ± 0.53
- promoter activity interaction Z-score [1, 18]: 0.236 ± 0.13
- promoter activity interaction Z-score [1, 19]: 0.0533 ± 0.45
- promoter activity interaction Z-score [1, 20]: 0.11 ± 0.073
- promoter activity interaction Z-score [1, 21]: 2.18 ± 0.32
- promoter activity interaction Z-score [1, 22]: -0.393 ± 0.093
- promoter activity interaction Z-score [1, 23]: -0.205 ± 0.13
- promoter activity interaction Z-score [2, 8]: 0.196 ± 0.28
- promoter activity interaction Z-score [2, 9]: 0.232 ± 0.58
- promoter activity interaction Z-score [2, 10]: 0.124 ± 0.06
- promoter activity interaction Z-score [2, 11]: 0.193 ± 0.14
- promoter activity interaction Z-score [2, 12]: 0.212 ± 0.12
- promoter activity interaction Z-score [2, 13]: 0.172 ± 0.49
- promoter activity interaction Z-score [2, 14]: 0.0582 ± 0.32
- promoter activity interaction Z-score [2, 15]: 0.0302 ± 0.03
- promoter activity interaction Z-score [2, 16]: 0.119 ± 0.036
- promoter activity interaction Z-score [2, 17]: -0.396 ± 0.089
- promoter activity interaction Z-score [2, 18]: 0.159 ± 0.17
- promoter activity interaction Z-score [2, 19]: -0.0798 ± 0.073
- promoter activity interaction Z-score [2, 20]: -0.239 ± 0.093
- promoter activity interaction Z-score [2, 21]: 0.541 ± 0.8
- promoter activity interaction Z-score [2, 22]: 0.0177 ± 0.01
- promoter activity interaction Z-score [2, 23]: -0.0508 ± 0.43
- promoter activity interaction Z-score [3, 8]: 0.145 ± 0.18
- promoter activity interaction Z-score [3, 9]: -0.00146 ± 0.055
- promoter activity interaction Z-score [3, 10]: -0.209 ± 0.0032
- promoter activity interaction Z-score [3, 11]: 0.214 ± 0.16
- promoter activity interaction Z-score [3, 12]: 0.384 ± 0.26
- promoter activity interaction Z-score [3, 13]: 0.0835 ± 0.1
- promoter activity interaction Z-score [3, 14]: -0.0551 ± 0.11
- promoter activity interaction Z-score [3, 15]: 0.0794 ± 0.022
- promoter activity interaction Z-score [3, 16]: -0.0155 ± 0.081
- promoter activity interaction Z-score [3, 17]: 0.0304 ± 0.18
- promoter activity interaction Z-score [3, 18]: -0.00979 ± 0.056
- promoter activity interaction Z-score [3, 19]: 0.259 ± 0.28
- promoter activity interaction Z-score [3, 20]: 0.239 ± 0.31
- promoter activity interaction Z-score [3, 21]: -0.0514 ± 0.092
- promoter activity interaction Z-score [3, 22]: -0.0741 ± 0.16
- promoter activity interaction Z-score [3, 23]: 0.193 ± 0.12
- promoter activity interaction Z-score [4, 8]: 0.335 ± 0.31
- promoter activity interaction Z-score [4, 9]: 0.335 ± 0.075
- promoter activity interaction Z-score [4, 10]: -0.132 ± 0.56
- promoter activity interaction Z-score [4, 11]: 0.513 ± 0.44
- promoter activity interaction Z-score [4, 12]: 0.726 ± 0.49
- promoter activity interaction Z-score [4, 13]: 1.13 ± 1.1
- promoter activity interaction Z-score [4, 14]: 0.704 ± 0.75
- promoter activity interaction Z-score [4, 15]: -0.184 ± 0.45
- promoter activity interaction Z-score [4, 16]: 0.353 ± 0.34
- promoter activity interaction Z-score [4, 17]: 0.469 ± 0.28
- promoter activity interaction Z-score [4, 18]: 0.418 ± 0.24
- promoter activity interaction Z-score [4, 19]: 0.0995 ± 0.085
- promoter activity interaction Z-score [4, 20]: 0.349 ± 0.46
- promoter activity interaction Z-score [4, 21]: 1.78 ± 0.81
- promoter activity interaction Z-score [4, 22]: 0.954 ± 1.3
- promoter activity interaction Z-score [4, 23]: -0.0643 ± 0.52
- promoter activity interaction Z-score [5, 8]: 0.839 ± 0.9
- promoter activity interaction Z-score [5, 9]: 0.214 ± 0.091
- promoter activity interaction Z-score [5, 10]: 0.6 ± 0.66
- promoter activity interaction Z-score [5, 11]: 0.59 ± 0.11
- promoter activity interaction Z-score [5, 12]: 1.19 ± 0.31
- promoter activity interaction Z-score [5, 13]: 2.36 ± 0.11
- promoter activity interaction Z-score [5, 14]: 0.557 ± 0.45
- promoter activity interaction Z-score [5, 15]: -0.577 ± 0.45
- promoter activity interaction Z-score [5, 16]: 0.25 ± 0.22
- promoter activity interaction Z-score [5, 17]: -0.675 ± 0.18
- promoter activity interaction Z-score [5, 18]: 0.24 ± 0.11
- promoter activity interaction Z-score [5, 19]: -0.0538 ± 0.089
- promoter activity interaction Z-score [5, 20]: 0.337 ± 0.38
- promoter activity interaction Z-score [5, 21]: 0.9946 ± 0.0074
- promoter activity interaction Z-score [5, 22]: 0.346 ± 0.75
- promoter activity interaction Z-score [5, 23]: 0.183 ± 1.1
- promoter activity interaction Z-score [6, 8]: 0.233 ± 0.39
- promoter activity interaction Z-score [6, 9]: -0.0514 ± 0.082
- promoter activity interaction Z-score [6, 10]: -0.201 ± 0.088
- promoter activity interaction Z-score [6, 11]: 0.159 ± 0.065
- promoter activity interaction Z-score [6, 12]: 0.503 ± 0.48
- promoter activity interaction Z-score [6, 13]: 0.0892 ± 0.08
- promoter activity interaction Z-score [6, 14]: -0.0188 ± 0.046
- promoter activity interaction Z-score [6, 15]: -0.109 ± 0.058
- promoter activity interaction Z-score [6, 16]: 0.0184 ± 0.19
- promoter activity interaction Z-score [6, 17]: -0.0994 ± 0.11
- promoter activity interaction Z-score [6, 18]: 0.111 ± 0.19
- promoter activity interaction Z-score [6, 19]: -0.0346 ± 0.014
- promoter activity interaction Z-score [6, 20]: -0.0139 ± 0.16
- promoter activity interaction Z-score [6, 21]: -0.0609 ± 0.081
- promoter activity interaction Z-score [6, 22]: -0.164 ± 0.23
- promoter activity interaction Z-score [6, 23]: -0.245 ± 0.15
- promoter activity interaction Z-score [7, 8]: -0.813 ± 0.87
- promoter activity interaction Z-score [7, 9]: 0.0288 ± 1.6
- promoter activity interaction Z-score [7, 10]: -0.78 ± 0.64
- promoter activity interaction Z-score [7, 11]: -0.147 ± 0.44
- promoter activity interaction Z-score [7, 12]: 0.563 ± 0.048
- promoter activity interaction Z-score [7, 13]: 0.78 ± 1.2
- promoter activity interaction Z-score [7, 14]: -0.284 ± 1.6
- promoter activity interaction Z-score [7, 15]: -0.361 ± 0.24
- promoter activity interaction Z-score [7, 16]: -0.451 ± 0.093
- promoter activity interaction Z-score [7, 17]: -0.139 ± 0.2
- promoter activity interaction Z-score [7, 18]: 0.442 ± 1.5
- promoter activity interaction Z-score [7, 19]: -0.22 ± 0.31
- promoter activity interaction Z-score [7, 20]: 0.199 ± 1.1
- promoter activity interaction Z-score [7, 21]: 0.757 ± 1.8
- promoter activity interaction Z-score [7, 22]: -0.377 ± 0.11
- promoter activity interaction Z-score [7, 23]: -0.341 ± 0.63
